Laboratory results taken from PubChem BioAssay (EPA / NIEHS).
The source made the active and inactive calls. The calls were made as follows: active = hit-call score of the fitted dose curve at least 0.9, where 1 is the maximum; inactive = score below 0.9.

These compounds were tested on Signal transducer and activator of transcription 3 (Homo sapiens) (UniProt P40763) (assay: LTEA_HepaRG_STAT3: Life Technologies and Expression Analysis (LTEA) Assay for Signal transducer and activator of transcription (STAT3) using HepaRG (AID 2283529)). Details: mRNA level, 48 h; actives raise or lower the signal.
Signal transducer and activator of transcription 3 (Homo sapiens), sequence (P40763 whole entry, looked up): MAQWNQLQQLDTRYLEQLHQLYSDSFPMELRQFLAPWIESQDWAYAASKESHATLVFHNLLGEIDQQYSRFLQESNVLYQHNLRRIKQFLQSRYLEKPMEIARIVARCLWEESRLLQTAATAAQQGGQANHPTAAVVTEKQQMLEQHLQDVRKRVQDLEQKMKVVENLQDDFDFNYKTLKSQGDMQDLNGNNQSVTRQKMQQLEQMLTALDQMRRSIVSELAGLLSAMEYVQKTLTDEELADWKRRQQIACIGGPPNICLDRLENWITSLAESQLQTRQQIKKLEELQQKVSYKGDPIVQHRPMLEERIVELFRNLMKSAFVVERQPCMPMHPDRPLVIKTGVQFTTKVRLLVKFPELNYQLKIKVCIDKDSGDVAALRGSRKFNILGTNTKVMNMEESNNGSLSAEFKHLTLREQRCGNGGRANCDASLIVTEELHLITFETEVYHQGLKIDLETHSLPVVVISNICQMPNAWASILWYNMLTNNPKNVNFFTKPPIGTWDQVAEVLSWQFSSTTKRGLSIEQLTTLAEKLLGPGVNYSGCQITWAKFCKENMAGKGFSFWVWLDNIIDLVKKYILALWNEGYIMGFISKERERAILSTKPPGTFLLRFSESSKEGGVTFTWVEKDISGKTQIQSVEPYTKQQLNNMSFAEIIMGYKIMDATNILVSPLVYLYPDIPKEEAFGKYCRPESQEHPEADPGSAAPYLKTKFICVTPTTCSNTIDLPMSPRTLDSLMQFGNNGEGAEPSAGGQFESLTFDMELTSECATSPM
Description: LTEA_HepaRG is a cell based, multiplexed-readout assay that uses HepaRG, a human liver cell line, with measurements taken at 48 hours after chemical dosing on a 96-well plate.LTEA_HepaRG_STAT3 is one of 102 assay component(s) measured in the LTEA HepaRG cell culture assay. It is a marker of Cell proliferation, survival, death.Data from the assay component LTEA_HepaRG_STAT3 was analyzed into 1 endpoint. This assay endpoint, LTEA_HepaRG_STAT3, was analyzed with bidirectional fitting relative to DMSO as the negative control and baseline of activity. Using a type of inducible reporter, measures of mRNA induction for gain or loss-of-signal activity can be used to understand regulation of transcription factor activity. To generalize the intended target to other relatable targets, this assay endpoint is annotated to the dna binding intended target family, where the subfamily is stat protein.
A total of 1060 chemcials from the ToxCast library were tested in eight-point concentration-response experiments. Cell culture and cytotoxicity assays were conducted at Thermo Fisher Scientific's Custom Services facility (Madison, WI). A single lot of human HepaRG cells (Thermo Fisher Scientific, Frederick, MD) was used for the cell culture experiments. 96-well format collagen type I coated plates of human HepaRG cells were prepared using established methods. Briefly, cryopreserved HepaRG cells were thawed, plated at a density of approximately 100,000 cells/well in HepaRG Thaw, Plate, and General Purpose media (HPRG770, Thermo Fisher Scientific), and incubated for 48 hours. 0.5% DMSO was selected as vehicle control to balance the requisite need of DMSO in HepaRG cultures to maintain differentiation (for example, baseline metabolism, proportions of hepatocytes vs. cholangiocytes), while enabling further hepatic receptor pathway activation (for example, PXR and CAR) in response to chemical exposure. 48 hours after plating, the culture medium was replaced with HepaRG Serum-Free Incudtion Media. Cells were exposed to each test chemical in duplicate and maintained in CO2 incubators for another 48 hours. Chemical plates were thawed to room temperature and 200x concentrations of treatment groups were prepared. 8-point conentration-reponse curves were made with the highest exposure at 100 uM, followed by half-log dilutions, all in 0.5% DMSO. Each test plate contained variouse controls, induction positive controls (1mM phenobarbital), cytotoxicity positive controls ([…] aflatoxin B1), vehicle controls (0.5% DMSO), and total lysis controls (0.5% DMSO). Cell morphology images were taken using an Essen IncuCyte FLR automated microscope, with six 96-well plates imaged in about 24 minutes. Images were captured and exported and JPEG files. Spent culture media was transfered to black-well plates for the LDH assay, and remaining media was sorted at -80 C for later use. Cells were treated with RLT buffer and frozen until shipped for gene expression analysis. Total RNA was isolated from the cell suspension in 75 uL of Buffer RLT (Qiagen, Germantown, MD 20874) by Quintiles/Expression Analysis (Durham, NC) using a custom isolation procedure. Total RNA from each plate well was transferred to a preamplification plate. Fluidigm's 96.96 Dynamic ArrayTM (Fluidigm, Amsterdam, the Netherlands) technology was used for gene expression analyses by quantitative reverse transcription polymerase chain reaction (qRT-PCR, performed by Quintiles/Expression Analysis, Durham, NC)89. Standard TaqManTM Assays (Applied Biosystems/ThermoFisher Scientific, Foster City, CA) were used to assess the expression of 93 genes selected based on their selectivity and sensitivity to important hepatic receptors known to be modulated by environmental chemicals; importance in human hepatocyte functionality; and hepatotoxicity. […]
With `CCCCOC(=O)c1ccccc1C(=O)O` the outcome was “inactive”.
In the case of `Cc1nn(-c2cc(NS(C)(=O)=O)c(Cl)cc2Cl)c(=O)n1C(F)F`, the outcome is reported as “inactive”.
With `CCOP(=O)(SC(C)CC)N1CCSC1=O` (stereo not given) the outcome was “inactive”.
With `CCCSP(=O)(OCC)SCCC` the outcome was “inactive”.
In the case of `C[N+]1(C)CCCCC1`, the outcome is reported as “inactive”.
In the case of `COc1cccc(C(=O)NN(C(=O)c2cc(C)cc(C)c2)C(C)(C)C)c1C`, the AC50 is reported as 5.4 µM (active).
With `CCc1cnc(C2=NC(C)(C(C)C)C(=O)N2)c(C(=O)O)c1` (stereo not given) the outcome was “inactive”.
For `CSc1nnc(C(C)(C)C)c(=O)n1N`, the outcome was “inactive”.
For `CC(C1CC1)C(O)(Cn1cncn1)c1ccc(Cl)cc1` (stereo not given), the AC50 was 0.389 µM (active).
In the case of `Cc1cc(C2CC2)nc(Nc2ccccc2)n1`, the outcome is reported as “inactive”.
With `O=C(O)c1cc(Oc2ccc(C(F)(F)F)cc2Cl)ccc1[N+](=O)[O-]` the outcome was “inactive”.
In the case of `CCC(=O)Nc1ccc(Cl)c(Cl)c1`, the outcome is reported as “inactive”.
With `S=C1NCCN1` the outcome was “inactive”.
`CCOP(=S)(OCC)OC(Cl)C(Cl)(Cl)Cl` (stereo not given) was tested, and the outcome was “inactive”.
With `CCCCSP(=O)(SCCCC)SCCCC` the outcome was “inactive”.
For `COc1cc(OC)nc(Sc2cccc(Cl)c2C(=O)O)n1`, the outcome was “inactive”.
With `CCOP(=S)(OCC)Oc1cc(C)nc(C(C)C)n1` the outcome was “inactive”.
In the case of `COP(=O)(OC)OC(Br)C(Cl)(Cl)Br` (stereo not given), the outcome is reported as “inactive”.
With `CC(C)N(C(=O)SCC(Cl)=C(Cl)Cl)C(C)C` the outcome was “inactive”.
`COP(=O)(OC)SCn1c(=O)oc2cc(Cl)cnc21` was tested, and the outcome was “inactive”.
For `CN(C)[C@@H]1C(=O)C(C(N)=O)=C(O)[C@@]2(O)C(=O)C3=C(O)c4c(O)cccc4[C@@](C)(O)[C@H]3[C@H](O)[C@@H]12`, the outcome was “inactive”.
With `CNC(=O)Oc1cccc2c1OC(C)(C)O2` the outcome was “inactive”.
`C#CCC1=C(C)C(OC(=O)C2C(C=C(C)C)C2(C)C)CC1=O` (stereo not given) was tested, and the outcome was “inactive”.
For `Nc1nc(N)nc(NC2CC2)n1`, the outcome was “inactive”.
For `CCOC(=O)CC(SP(=O)(OC)OC)C(=O)OCC` (stereo not given), the outcome was “inactive”.
In the case of `CC1(C(=O)Nc2ccc(O)c(Cl)c2Cl)CCCCC1`, the outcome is reported as “inactive”.
With `CCCSP(=O)(OCC)Oc1ccc(Br)cc1Cl` (stereo not given) the outcome was “inactive”.
In the case of `CNc1cnn(-c2cccc(C(F)(F)F)c2)c(=O)c1Cl`, the outcome is reported as “inactive”.
For `CC[C@H](C)[C@H]1O[C@]2(C=C[C@@H]1C)C[C@@H]1C[C@@H](C/C=C(\C)[C@@H](O[C@H]3C[C@H](OC)[C@@H](O[C@H]4C[C@H](OC)[C@@H](NC)[C@H](C)O4)[C@H](C)O3)[C@@H](C)/C=C/C=C3\CO[C@@H]4[C@H](O)C(C)=C[C@@H](C(=O)O1)[C@]34O)O2`, the AC50 was 11.9 µM (active).
For `CC(C)=CC1C(C(=O)OCN2C(=O)C3=C(CCCC3)C2=O)C1(C)C` (stereo not given), the outcome was “inactive”.
In the case of `CCOP(=O)(NC(C)C)Oc1ccc(SC)c(C)c1` (stereo not given), the outcome is reported as “inactive”.
In the case of `CCNc1nc(Cl)nc(NC(C)(C)C#N)n1`, the outcome is reported as “inactive”.
In the case of `COc1ccc(C(=CC(=O)N2CCOCC2)c2ccc(Cl)cc2)cc1OC`, the outcome is reported as “inactive”.
In the case of `CC1=NNC(=O)N(/N=C/c2cccnc2)C1`, the outcome is reported as “inactive”.
`CC(Oc1cccc(Cl)c1)C(=O)O` (stereo not given) was tested, and the outcome was “inactive”.
`CN(C)NC(=O)CCC(=O)O` was tested, and the outcome was “inactive”.
For `CCc1cccc(C)c1N(C(=O)CCl)C(C)COC` (stereo not given), the outcome was “inactive”.
`CCOP(=S)(OCC)Oc1ccc([N+](=O)[O-])cc1` was tested, and the outcome was “inactive”.
With `CCC(=NOC/C=C/Cl)C1=C(O)CC(C2CCOCC2)CC1=O` (stereo not given) the outcome was “inactive”.
In the case of `CSC1=N[C@@](C)(c2ccccc2)C(=O)N1Nc1ccccc1`, the AC50 is reported as 9.92 µM (active).
